From PubChem
Marburg entry inh – qHTS for inhibitors of binding or entry into cells for Marburg Virus; 300,000 tested, 1.8% active; Marburg virus pseudotyped entry inhibition, cell reporter; Potency, µM (highest dose often 37.8 µM), actives largely listed as inhibitors; AID 540276, 2011; calls by dose curve; tested in HEK293 cells
FMDV antiviral – High Throughput Screening for Foot and Mouth Disease Virus Antivirals; FMDV antiviral cell-based qHTS; Potency, µM (doses to about 57.9 µM), hits mostly inhibitors; 410,000 tested, 1.2% active; calls by dose curve; tested in HEK293T cells; note: read-out not given here; nearly all actives have a fitted effect of over 45% in size
Lassa entry inh – qHTS for Inhibitors of binding or entry into cells for Lassa Virus; Potency, µM (highest dose often 37.9 µM), actives largely listed as inhibitors; AID 540256, 2011; Lassa virus pseudotype entry inhibition, cell reporter; 300,000 tested, 1.2% active; calls by dose curve; tested in HEK293 cells; note: nearly all actives have a fitted effect of over 50% in size
Vaccinia mCherry – qHTS for Stage-Specific Inhibitors of Vaccinia Orthopoxvirus: mCherry Reporter Primary qHTS | Potency, µM (series often up to 36.5 µM), hits mostly inhibitors | 310,000 tested, 0.63% active | Vaccinia virus mCherry reporter infection, fluorescence; calls by dose curve; tested in A549 cells; note: nearly all actives have a fitted effect of over 35% in size
Vaccinia Venus – qHTS for Stage-Specific Inhibitors of Vaccinia Orthopoxvirus: Venus Reporter Primary qHTS. Vaccinia virus Venus reporter expression, fluorescence. Potency, µM (titrated, usually from 36.5 µM), hits mostly inhibitors. 330,000 tested, 0.46% active. AID 720580, 2013; calls by dose curve; tested in A549 cells; note: nearly all actives have a fitted effect of over 30% in size
HCMV antiviral – qHTS Assay for inhibitors of the human cytomegalovirus (HCMV) | HFF cells, HCMV-luciferase reporter, 72 h; active compounds read low | activity change, negative = inhibition, % at 57.5 µM | 410,000 tested, 4.5% active | AID 1259415, 2018; in the data active = activity change below about -60%; inconclusive = no clear call, values can overlap the other calls; inactive = above about -39%
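Luciferase read-out from HCMV-luciferase-infected HFFs (MOI 1 PFU/cell) 72 h post infection at 37C; compounds added after 16 h cell attachment; activity normalized between buffer-only basal and Salinomycin (10uM) inhibitor controls.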
Hits are given with their value; ! = a repeat was not active; [ ] = dose if it differs, or a comment. Sampled rows, rich in hits. Any-hit rate of the full collection: about 6.5%.

CNc1ccc2ncc(-c3cccc(C(=O)N(C)C)c3)n2n1 was read as FMDV antiviral inactive, Vaccinia mCherry inactive, Vaccinia Venus inactive and HCMV antiviral -75.
COc1ccc(OCC(=O)Nc2c(C(=O)N(CCN(C)C)Cc3ccco3)oc3ccccc23)cc1 was read as FMDV antiviral inactive and HCMV antiviral inconclusive.
Screening O=C(CN1C(=O)c2cccnc2Oc2ccc(Cl)cc21)NCCCN1CCCCC1 returned FMDV antiviral inactive, Lassa entry inh inactive, Vaccinia mCherry inactive, Vaccinia Venus inactive and HCMV antiviral inconclusive.
CCCCCNC(=O)c1ccc(NS(=O)(=O)c2ccc3[nH]c(=O)[nH]c3c2)cc1 was read as Marburg entry inh inactive, FMDV antiviral inactive, Lassa entry inh inactive, Vaccinia mCherry inactive, Vaccinia Venus inactive and HCMV antiviral -95.
Cc1cc(C)c(C(=O)CSC2=NC(N)=C(C#N)C3(CCCCC3)C2C(N)=O)cc1C (centres undefined) was read as Marburg entry inh inconclusive, FMDV antiviral inconclusive, Lassa entry inh inactive, Vaccinia mCherry inactive, Vaccinia Venus inactive and HCMV antiviral -67.
Cc1cccc(OCC(=O)NCc2ccc3c(c2)CCN3C(=O)c2ccccc2)c1 was read as FMDV antiviral inactive, Lassa entry inh inconclusive, Vaccinia mCherry inactive, Vaccinia Venus inactive and HCMV antiviral inactive.
`COc1ccc(NC(=O)CSc2nc(-c3ccc(OC)c(OC)c3)[nH]c2-c2ccc(C)cc2)cc1` gave Marburg entry inh inactive, FMDV antiviral inactive, Lassa entry inh inactive, Vaccinia mCherry inactive, Vaccinia Venus inactive and HCMV antiviral inactive.
Cc1noc(C)c1COC(=O)c1cccc(S(=O)(=O)N2CCCCCC2)c1 was read as Marburg entry inh 8.9µM, FMDV antiviral inconclusive, Lassa entry inh inconclusive, Vaccinia mCherry inconclusive, Vaccinia Venus inconclusive and HCMV antiviral inactive.
COc1ccccc1NC(=O)CSc1c2c(nc3ccccc13)CCC2 was read as Marburg entry inh inactive, FMDV antiviral inconclusive, Lassa entry inh inactive, Vaccinia mCherry inactive, Vaccinia Venus inconclusive and HCMV antiviral inactive.
For O=C(COc1ccccc1F)Nc1c(C(=O)Nc2cccc(F)c2)oc2ccccc12 the results were Marburg entry inh inactive, FMDV antiviral inactive, Lassa entry inh inactive, Vaccinia mCherry inactive, Vaccinia Venus inactive and HCMV antiviral inactive.
`CCOc1ccc(NC(=O)CN2CCN(CC(=O)Nc3ccc(N(CC)CC)cc3)CC2)cc1` gave FMDV antiviral inactive, Lassa entry inh inactive, Vaccinia mCherry inactive, Vaccinia Venus inactive and HCMV antiviral inactive.
`Cn1c(COc2ccccc2)nnc1SCc1nc2ccccc2[nH]1` gave Marburg entry inh inactive, FMDV antiviral inactive, Lassa entry inh inactive, Vaccinia mCherry inactive, Vaccinia Venus inactive and HCMV antiviral inactive.
Screening CCO[C@@H]1OC(C(=O)Nc2ccccc2)=C[C@H](c2ccccc2)[C@H]1CCCO returned FMDV antiviral inactive, Vaccinia mCherry inactive, Vaccinia Venus inactive and HCMV antiviral -61.
`CC(C)Cc1cc(C(=O)NCC2Cc3cc(F)cc(-c4ccccn4)c3O2)no1` (centres undefined) gave FMDV antiviral inactive, Vaccinia mCherry inactive and Vaccinia Venus inactive.
Screening CCCCCCCCCC[Si](C)(C)CCC(=O)NC(Cc1ccc(C)cc1)c1ccccc1 (centres undefined) returned Marburg entry inh 7.9µM! and Lassa entry inh inactive.
For Cc1cc(CN(C)C(=O)c2ccc(OC3CCN(CCc4ccccc4)CC3)cc2)on1 the results were Marburg entry inh 3.2µM, FMDV antiviral inactive, Lassa entry inh inactive, Vaccinia mCherry inactive, Vaccinia Venus inactive and HCMV antiviral inactive.
Screening COc1ccc(C(=O)c2sc(Nc3ccccc3)nc2N)cc1 returned FMDV antiviral inactive, Lassa entry inh inconclusive, Vaccinia mCherry inactive, Vaccinia Venus inconclusive and HCMV antiviral -61.1!.
Oc1cccc(/C=N/Nc2cc(N3CCOCC3)nc(N3CCOCC3)n2)c1 was read as Marburg entry inh 2.59µM, FMDV antiviral inactive, Lassa entry inh inconclusive, Vaccinia mCherry inconclusive, Vaccinia Venus inconclusive and HCMV antiviral inactive.
CCS(=O)(=O)c1oc(-c2ccc(F)cc2)nc1S(=O)(=O)c1ccc(Br)cc1 was read as Marburg entry inh inconclusive, FMDV antiviral 14µM, Lassa entry inh inconclusive, Vaccinia mCherry inactive, Vaccinia Venus inconclusive and HCMV antiviral -99.
Cc1cc(NC(=O)CSc2nnc(C3COc4ccccc4O3)n2C)no1 (centres undefined) was read as Marburg entry inh inactive, FMDV antiviral inactive, Lassa entry inh inactive, Vaccinia mCherry inactive, Vaccinia Venus inactive and HCMV antiviral -78.
O=Cc1ccccc1OCCN1CCCC1=O was read as FMDV antiviral inactive and HCMV antiviral -62.6.
O=S(=O)(c1ccccc1)c1nc(NCc2ccccc2)sc1Cl was read as Marburg entry inh inactive, FMDV antiviral inactive, Lassa entry inh inactive, Vaccinia mCherry inactive, Vaccinia Venus inactive and HCMV antiviral -70.
For CCOc1ccc(-n2c(C)c(C(=O)OC)c3cc(O)ccc32)cc1 the results were Marburg entry inh inactive, FMDV antiviral inactive, Lassa entry inh inactive, Vaccinia mCherry inconclusive, Vaccinia Venus inactive and HCMV antiviral inactive.
Cc1ccc(Cl)cc1NS(=O)(=O)c1ccc(N2CCCCS2(=O)=O)cc1 was read as FMDV antiviral 11.2µM, Lassa entry inh inactive, Vaccinia mCherry inactive, Vaccinia Venus inactive and HCMV antiviral inactive.
CCN(CC)C(=O)CSc1nc(-c2cccs2)cc(-c2cccs2)c1C#N was read as Marburg entry inh inconclusive, FMDV antiviral inactive, Lassa entry inh 18µM and HCMV antiviral inconclusive.
`Cc1cc(=O)c(C(=O)O)c(C)n1-c1ccccc1` gave Marburg entry inh inactive, FMDV antiviral inactive, Lassa entry inh inactive, Vaccinia mCherry inactive, Vaccinia Venus inactive and HCMV antiviral -62.1.
`CC(=O)c1ccc(NC(=O)Cn2c(-n3nc(C)cc3C)nc(C)c(C)c2=O)cc1` gave FMDV antiviral inactive, Lassa entry inh inactive, Vaccinia mCherry inactive[7.34 µM], Vaccinia Venus inactive[7.34 µM] and HCMV antiviral inactive.
For COc1cc(C(O)c2nc(C(=O)NCCN(C)C)cs2)cc(OC)c1OC (centres undefined) the results were HCMV antiviral inactive.
Screening CC1(C(=O)NCc2cccnc2)CCC(=O)N1CCc1ccccc1 (centres undefined) returned FMDV antiviral inactive, Vaccinia mCherry inactive, Vaccinia Venus inactive and HCMV antiviral -97.
CCNC(=O)N1CCC(c2nc3ccccc3s2)CC1 was read as Marburg entry inh inactive, FMDV antiviral inactive, Lassa entry inh inactive, Vaccinia mCherry inactive, Vaccinia Venus inactive and HCMV antiviral inactive.
COc1ccc(N2CCN(C(=O)c3ccc(COc4ccc([N+](=O)[O-])cc4)o3)CC2)cc1 was read as Marburg entry inh inconclusive, FMDV antiviral 28.2µM, Lassa entry inh inconclusive, Vaccinia mCherry inactive, Vaccinia Venus inactive and HCMV antiviral inconclusive.
Screening Cc1ccccc1C(=O)N1CCN(CCc2ccccn2)CC1 returned Marburg entry inh inactive, FMDV antiviral inactive, Lassa entry inh inactive, Vaccinia mCherry inactive, Vaccinia Venus inactive and HCMV antiviral inactive.
